The results in this text go back to PubChem BioAssay (Tox21).

Assay [1] in a line: qHTS assay for small molecule agonists of the p53 signaling pathway (AID 651631; calls by dose curve; note: nearly all actives have a fitted effect of over 15% in size; note: potency is the fitted concentration of half-maximal effect). The procedure, abridged:
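Stably transfected HCT-116 cells (beta-lactamase behind p53 response elements) get compounds after a 5 h settling period; 16 h later at 37 °C, FRET substrate is loaded and fluorescence read after 2 h.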
In general terms: Quantitative high-throughput screening tests each substance at several concentrations.

The nature of assay [2]: qHTS assay for small molecule agonists of the p53 signaling pathway - cell viability (AID 651633; calls by dose curve; note: nearly all actives have a fitted effect of over 30% in size; note: potency is the fitted concentration of half-maximal effect). In outline: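 p53RE-bla cells, seeded at 4,000 per well and rested 5 h at 37 C/5% CO2, received compounds in DMSO for 16 h at 37 C. CellTiter-Glo was then added, and luminescence was read after 30 min at room temperature to gauge cytotoxicity.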
Assay [3] in a line: qHTS assay to test for compound auto fluorescence at 460 nm (blue) in HEK293 cells (AID 720678). The procedure, abridged: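 Intrinsic compound fluorescence is recorded in live HEK293 cultures after overnight incubation at 37C, 5% CO2, using excitation 405 nm and emission 460 nm. Values are referenced to triamterene.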
The nature of assay [4]: qHTS assay to test for compound auto fluorescence at 590 nm (red) in HEK293 cells (AID 720679). The procedure, abridged: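 Red autofluorescence, HEK293 cells: 2,000 cells/well; attach 4-5 hr 37C; add 23 nL cpd or DMSO; incubate o/n 37C 5% CO2; read Ex540/Em590; Rose Bengal sodium reference.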
A short description of assay [5]: qHTS assay to test for compound auto fluorescence at 590 nm (red) in HepG2 cell free culture (AID 720684). The procedure, abridged: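 Ex 540 / Em 590 nm read of compound in cell-free MEM (10% FBS). Rose Bengal sodium reference.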
The target of assay [6] is Glucocorticoid receptor (Homo sapiens) (UniProt P04150). Put plainly: qHTS assay to identify small molecule agonists of the glucocorticoid receptor (GR) signaling pathway (AID 720691; active = well fitted activation curve with a large enough effect in the signal ratio in the repeat runs, not every such curve was filed as active; the % refers to the signal ratio). The procedure, abridged:
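HeLa GR-bla reporter line; cells pre-incubated 4 h, compound in DMSO 18 h at 37 C; LiveBLAzer B/G FRET substrate 2 h RT; fluorescence intensity read-out.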

Assay [7] is described as follows: qHTS assay for identifying genotoxic compounds that show differential cytotoxicity against isogenic chicken DT40 cell lines with known DNA damage response pathways - wild type cell line (AID 743012). Note: nearly all actives have a fitted effect of over 60% in size. The procedure, abridged: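 CellTiter-Glo luminescence readout of viability in wild type DT40 cells after 40 h compound exposure at 37 C/5% CO2; 300 cells/well; reagent incubated 30 min at room temperature before reading.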

Assay [8] is described as follows: qHTS assay for identifying genotoxic compounds that show differential cytotoxicity against isogenic chicken DT40 cell lines with known DNA damage response pathways - Rev3 mutant cell line (AID 743014). Note: nearly all actives have a fitted effect of over 55% in size.
A short description of assay [9]: qHTS assay to identify small molecule antagonists of the androgen receptor (AR) signaling pathway - cell viability counter screen (AID 743033; note: nearly all actives have a fitted effect of over 45% in size).
The nature of assay [10]: qHTS assay to identify small molecule antagonists of the androgen receptor (AR) signaling pathway using the MDA cell line - cell viability counter screen (AID 743041; note: nearly all actives have a fitted effect of over 45% in size). The procedure, abridged: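 In this qHTS counter assay, fluorescence intensity after CellTiter-Fluor addition indicated viability of MDA-kb2 AR-luc cells given compounds and R1881 for 16 h at 37C.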
Assay [11] is described as follows: qHTS assay to identify small molecule antagonists of the thyroid receptor (TR) signaling pathway - cell viability counter screen (AID 743064). Note: nearly all actives have a fitted effect of over 50% in size. Note: potency is the fitted concentration of half-maximal effect. In outline: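 Counter screen for cytotoxicity: compound plus T3 (1 nM final) on GH3.TRE-Luc cells, 23.5 h at 37 °C, then fluorescence viability readout with CellTiter-Fluor.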
The target in assay [12] is Estrogen receptor (Homo sapiens) (UniProt P03372). Put plainly: qHTS assay to identify small molecule agonists of the estrogen receptor alpha (ER-alpha) signaling pathway (AID 743075; calls by dose curve;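 note: HEK293 GripTite cells with ER-alpha and UAS-driven beta-lactamase reporter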).
For assay [13] the target is unchanged. Briefly: qHTS assay to identify small molecule agonists of the estrogen receptor alpha (ER-alpha) signaling pathway using the BG1 cell line (AID 743079). Note: nearly all actives have a fitted effect of over 20% in size.
Assay [14] is described as follows: qHTS assay to identify small molecule antagonists of the estrogen receptor alpha (ER-alpha) signaling pathway using the BG1 cell line (AID 743080; calls by dose curve;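 note: BG1 cells stimulated with 17beta-estradiol alongside compound; series mostly up to about 70 µM; nearly all actives have a fitted effect of over 25% in size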). The procedure, abridged:
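Readout is ONE-Glo luminescence, taken 30 min at room temperature after reagent addition, preceded by a CellTiter-Fluor viability read; BG1-Luc-4E2 cells had received compound and 17beta-estradiol for 21.5 h at 37 C.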

A short description of assay [15]: qHTS assay to identify small molecule that activate the aryl hydrocarbon receptor (AhR) signaling pathway - cell viability counter screen (AID 743086).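 Note: HepG2 liver cells carrying the AhR DRE luciferase reporter; series mostly up to about 70 µM; nearly all actives have a fitted effect of over 45% in size.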 The procedure, abridged:
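HepG2-AhR-luc (HG2L7.5c1) cells, 4000/well, were preincubated 5 h at 37C, exposed to compound in qHTS format for 24 hr at 37C, then given CellTiter-Fluor for 30 min; viability was read as fluorescence in the reporter wells.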

Assay [16] concerns the target Peroxisome proliferator-activated receptor gamma (Homo sapiens) (UniProt P37231). Put plainly: qHTS assay to identify small molecule agonists of the peroxisome proliferator-activated receptor gamma (PPARg) signaling pathway (AID 743094; active = well fitted activation curve with a large enough effect in the signal ratio in the repeat runs, not every such curve was filed as active; the % refers to the signal ratio). In outline: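 HEK293H PPARg-bla cells, 5 h settle at 37C/5% CO2; compound (DMSO) 17 h, 37C; B/G FRET substrate 1 h RT; fluorescence intensity read-out. qHTS format.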

Assay [17] deals with Nuclear receptor subfamily 1 group I member 2 (Rattus norvegicus) (UniProt Q9R1A7). Put plainly: Rat pregnane X receptor (rPXR) activation by small molecules, qHTS assay (AID 1346983). Note: nearly all actives have a fitted effect of over 20% in size. The conditions noted are these: rPXR luciferase reporter cells, One-Glo luminescence, 24 h; max activation: stronger effect = higher value. In outline: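 Cell-based rPXR luciferase reporter assay, 2,000 cells per well, rested 5hr at 37 C before compound addition in DMSO, then 24 hr at 37 C. One-Glo reagent was added and luminescence read after 30 min at room temperature.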

The target of assay [18] is Nuclear receptor subfamily 1 group I member 2 (Homo sapiens) (UniProt O75469). Put plainly: CYP3A4 induction through human pregnane X receptor (PXR) by small molecules, qHTS assay (AID 1346984). Note: nearly all actives have a fitted effect of over 40% in size. The procedure, abridged:
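HepG2-derived DPX-2 line carrying PXR plus a CYP3A4-promoter luciferase reporter; cells plated 5 hr, compound-exposed 24 hr at 37C. CYP3A4 activity probed with 3uM (final) Luciferin-IPA for 3hr, then luciferase read after One-Glo.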

Assay [19] shares this target. Briefly: Human pregnane X receptor (PXR) activation by small molecules, qHTS assay (AID 1346985). Note: nearly all actives have a fitted effect of over 40% in size. The procedure, abridged: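 DPX-2 cells (HepG2 co-transfected with a PXR response element and a CYP3A4-promoter luciferase construct) were seeded at 2,000 per well, rested 5 hr at 37C, then exposed to DMSO-dissolved compounds for 24 hr. Activation was read as luciferase luminescence.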

The nature of assay [20]: qHTS assay to test for compound auto fluorescence at 535 nm (green) in HEK293 cells (AID 720680).

Where “and” joins values, the source holds several entries; their conditions need not be identical. Equal entries are not always repeated. Values without a mark were called inactive. Records with an inconclusive call do not appear. Calls of active or inactive are those of the source. Unless noted, calls come from the whole dose curve; as a rule, active = well fitted curve in the direction sought with a large enough effect in the repeat runs; inconclusive = weak or mixed curves; inactive = no such curve, though single readings can be large; an effect the other way counts as inactive or inconclusive.
% is set by controls: 0 for no effect and ±100 for the full control effect.

Sequence of Nuclear receptor subfamily 1 group I member 2 (Rattus norvegicus) (Q9R1A7 whole entry, looked up): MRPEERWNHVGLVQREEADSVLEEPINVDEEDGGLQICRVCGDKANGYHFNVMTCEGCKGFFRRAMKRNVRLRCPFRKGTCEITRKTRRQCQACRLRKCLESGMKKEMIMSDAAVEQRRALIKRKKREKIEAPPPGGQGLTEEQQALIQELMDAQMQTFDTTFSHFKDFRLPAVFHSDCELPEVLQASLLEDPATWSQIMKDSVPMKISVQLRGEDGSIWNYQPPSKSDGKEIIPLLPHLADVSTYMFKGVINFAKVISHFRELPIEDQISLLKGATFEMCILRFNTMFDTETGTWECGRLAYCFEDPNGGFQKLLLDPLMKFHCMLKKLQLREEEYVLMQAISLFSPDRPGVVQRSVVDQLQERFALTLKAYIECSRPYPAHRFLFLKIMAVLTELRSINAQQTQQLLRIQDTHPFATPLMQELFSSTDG
Sequence of Glucocorticoid receptor (Homo sapiens) (P04150 whole entry, looked up): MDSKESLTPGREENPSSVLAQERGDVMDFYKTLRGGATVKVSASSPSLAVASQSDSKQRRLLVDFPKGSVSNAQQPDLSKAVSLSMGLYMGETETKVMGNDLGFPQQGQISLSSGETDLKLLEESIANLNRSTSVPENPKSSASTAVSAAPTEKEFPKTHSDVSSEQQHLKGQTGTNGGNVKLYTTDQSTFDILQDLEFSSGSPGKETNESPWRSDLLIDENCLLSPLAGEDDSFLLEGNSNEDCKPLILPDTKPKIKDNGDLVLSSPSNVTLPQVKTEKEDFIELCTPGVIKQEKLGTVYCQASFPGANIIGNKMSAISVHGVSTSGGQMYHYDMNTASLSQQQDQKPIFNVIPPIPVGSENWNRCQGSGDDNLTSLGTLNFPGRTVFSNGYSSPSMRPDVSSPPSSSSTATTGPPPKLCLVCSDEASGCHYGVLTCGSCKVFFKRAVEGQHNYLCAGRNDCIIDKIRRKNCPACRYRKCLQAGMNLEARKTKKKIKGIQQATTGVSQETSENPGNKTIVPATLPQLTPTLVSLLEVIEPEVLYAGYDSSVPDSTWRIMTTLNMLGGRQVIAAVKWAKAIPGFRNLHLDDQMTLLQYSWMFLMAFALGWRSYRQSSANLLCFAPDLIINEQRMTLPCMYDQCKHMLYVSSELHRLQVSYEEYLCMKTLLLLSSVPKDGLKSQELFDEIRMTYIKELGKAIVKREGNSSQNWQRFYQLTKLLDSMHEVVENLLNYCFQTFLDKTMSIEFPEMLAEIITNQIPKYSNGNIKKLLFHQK
Sequence of Estrogen receptor (Homo sapiens) (P03372 whole entry, looked up): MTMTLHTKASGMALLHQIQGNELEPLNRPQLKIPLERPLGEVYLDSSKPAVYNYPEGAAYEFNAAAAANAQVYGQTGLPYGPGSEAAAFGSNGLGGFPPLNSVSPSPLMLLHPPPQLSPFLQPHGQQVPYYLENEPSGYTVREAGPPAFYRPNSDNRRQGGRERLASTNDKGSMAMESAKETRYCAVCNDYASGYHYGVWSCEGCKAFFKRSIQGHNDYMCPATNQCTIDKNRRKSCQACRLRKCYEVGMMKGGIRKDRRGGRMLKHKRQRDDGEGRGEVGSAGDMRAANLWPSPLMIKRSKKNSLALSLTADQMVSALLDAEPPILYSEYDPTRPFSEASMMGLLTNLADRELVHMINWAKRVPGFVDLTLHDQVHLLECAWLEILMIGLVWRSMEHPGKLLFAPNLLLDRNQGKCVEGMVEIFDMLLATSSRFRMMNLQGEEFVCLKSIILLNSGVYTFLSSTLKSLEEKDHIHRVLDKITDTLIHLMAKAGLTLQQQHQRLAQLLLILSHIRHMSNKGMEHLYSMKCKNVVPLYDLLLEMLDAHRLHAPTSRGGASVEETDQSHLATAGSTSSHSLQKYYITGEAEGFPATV
Sequence of Peroxisome proliferator-activated receptor gamma (Homo sapiens) (P37231 whole entry, looked up): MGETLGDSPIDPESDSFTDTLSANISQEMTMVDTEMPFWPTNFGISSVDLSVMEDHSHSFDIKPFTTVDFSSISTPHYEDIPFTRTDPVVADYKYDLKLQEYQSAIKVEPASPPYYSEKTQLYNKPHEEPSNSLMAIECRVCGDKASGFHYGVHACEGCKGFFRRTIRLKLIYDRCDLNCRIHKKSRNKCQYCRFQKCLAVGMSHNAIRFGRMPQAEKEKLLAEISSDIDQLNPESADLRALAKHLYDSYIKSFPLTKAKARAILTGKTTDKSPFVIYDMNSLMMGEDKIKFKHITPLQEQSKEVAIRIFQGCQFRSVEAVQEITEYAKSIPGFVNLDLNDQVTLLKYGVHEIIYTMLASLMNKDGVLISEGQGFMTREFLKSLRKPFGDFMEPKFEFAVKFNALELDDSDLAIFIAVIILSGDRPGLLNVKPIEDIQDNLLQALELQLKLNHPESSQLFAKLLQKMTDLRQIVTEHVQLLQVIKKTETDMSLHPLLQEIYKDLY

As to `CN=C1CN(O)C(c2ccccc2)=c2cc(Cl)ccc2=N1`, the Potency result in assay [1], in [2], in [3], in assay [6], in [7] and in assay [8] was “inactive” throughout. Moreover, the Potency result in assay [9], in [10], in assay [11], in assay [12], in [13] and in assay [14] was “inactive” each time. Further, the Potency result in assay [15], in [16], in assay [18] and in [19] was “inactive” in each case. Also, the outcome in assay [4] and in assay [5] was inactive. For the same compound, in assay [17], the max activation was -1.86% and 4.26%.

As to `O=[N+]([O-])c1cc(I)c(O)c(I)c1`, the Potency was 5.31 µM (active) in assay [1], 3.76 µM (active) in assay [2] and 26.6 µM (active) in assay [11]. For the same compound, the compound was called inactive in assay [4] and in assay [5]. Besides, the Potency result in assay [20], in [6], in [9], in assay [10], in assay [15] and in [18] was “inactive” throughout. Besides, the Potency result in [19] is “inactive”. Moreover, the max activation in [17] was -2.81%.

As to `CCC1(CC)C(=O)NC(=O)N(C)C1=O`, the Potency entry in assay [1], in [2], in assay [3], in assay [20], in [6] and in [7] was “inactive” each time. The Potency entry in assay [8], in assay [11], in assay [12], in assay [13], in assay [14] and in [15] was “inactive” in each case. Also, the Potency entry in assay [16], in assay [18] and in assay [19] was “inactive” in each case. Also, the outcome in assay [4] and in assay [5] was inactive. The max activation in [17] is -3.02%.

`CN(C)CCCCCCN(C)C`: the Potency entry in assay [2], in assay [20], in assay [6], in assay [7], in assay [8] and in [9] was “inactive” in each case. Moreover, the Potency result in assay [10], in assay [11] and in assay [15] was “inactive” throughout. Further, the compound was called inactive in assay [4].

`CCC(C)(S(=O)(=O)CC)S(=O)(=O)CC`: the Potency result in [1], in assay [2], in assay [20], in [8], in [9] and in assay [10] was “inactive” throughout. Also, the Potency entry in assay [11], in assay [12], in assay [13], in [14], in assay [15] and in assay [16] was “inactive” throughout. The Potency result in assay [18] and in [19] was “inactive” in each case. Besides, the compound was called inactive in assay [5]. The max activation in [17] is -2.56%.

Take `O=S(=O)(O)c1cc(O)ccc1O`: the Potency entry in assay [2], in [3], in assay [20], in assay [6], in [7] and in assay [8] was “inactive” each time. The Potency entry in [9], in assay [10] and in assay [11] was “inactive” each time. Further, the compound was called inactive in assay [4] and in [5].

On to `C[C@@H](CO)NC(=O)[C@@H]1C=C2c3cccc4[nH]cc(c34)C[C@H]2N(C)C1`, for which the Potency result in [1], in assay [2], in assay [3], in assay [6], in assay [7] and in [8] was “inactive” each time. Besides, the Potency entry in assay [9], in assay [10], in [16], in assay [18] and in assay [19] was “inactive” in each case. For the same compound, the max activation in assay [17] was -0.825%.

Consider `COc1ccc(OC)c([C@@H](O)[C@H](C)N)c1`, for which the Potency result in assay [1], in assay [3], in assay [20], in [6], in assay [7] and in [8] was “inactive” in each case. Moreover, the Potency result in assay [9], in [10], in assay [11], in assay [12], in assay [13] and in [14] was “inactive” in each case. The Potency result in [16], in assay [18] and in assay [19] was “inactive” each time. Moreover, the compound was classed as inactive in assay [4]. The max activation in [17] is -3.61%.
